Rows were chosen to be rich in hits. Some 4% of all compounds tested hit in one or more screens of this group.
Peg3 promoter – inhibitors of Peg3 promoter; HeLa PEG-Prom luciferase reporter, luminescence, overnight; 360,000 tested, 1.7% active; inhibition, % at 20 µM; AID 588405;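 active means inhibition of at least 50% at 20 µM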
TROY signal inh – inhibitors of TROY-dependent NF-kB signaling. AID 1347056. Q293 LMP1-TROYcd NF-kB luciferase reporter, 4 h. inhibition, % at 10 µM. 360,000 tested, 0.98% active;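 active means compounds whose plate-normalised and pattern-corrected inhibition of the luciferase reporter signal at the single screening dose is 50% or more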
KKLEB tox – reduces viability of KKLEB cystic fibrosis airway cells; KKLEB CF airway cells viability, ATPlite luminescence, overnight; hits give low values; cells stimulated with P. aeruginosa culture filtrate; activity change (cytotoxicity), % at 5 µM; 360,000 tested, 0.36% active; AID 602141;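 active means corrected activity change at or below -50% at 5 µM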
TWEAK-Fn14 inh – TWEAK-Fn14 signaling inhibition; inhibition, % at 10 µM; AID 1159606; 360,000 tested, 2% active; TWEAK-stimulated Fn14 reporter cells, luciferase luminescence, 8 h; in the data active means inhibition above about 50%
HIF-2a inh – HIF-2a inhibition; 786-0 RCC cells HIF-2a reporter, luciferase luminescence, overnight; 360,000 tested, 0.72% active; inhibition, % at 18.8 µM; AID 624352;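 active means inhibition of the luminescence signal of 40% or more relative to plate controls, in a single-dose primary screen at 18.75 µM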
CF NFkB inh – blocks PAF-induced NF-kB reporter in cystic fibrosis cells; KKLEB NF-kB-GFP reporter, GFP fluorescence overnight; inhibition, % at 5 µM; 360,000 tested, 0.86% active; AID 588850;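 active means at least 50% inhibition at 5 µM, scaled per plate between neutral and stimulator controls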;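 further: PAF is a Pseudomonas aeruginosa culture filtrate used as stimulus; plate controls were PAF-stimulated DMSO wells for no effect and unstimulated DMSO wells for full effect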
The depositor's hits bear a star; . = no result given.

SMILES	Peg3 promoter	TROY signal inh	KKLEB tox	TWEAK-Fn14 inh	HIF-2a inh	CF NFkB inh
S=C(NCCc1ccccc1)N/N=C/c1cccc(Cl)c1Cl	-62	-45	-22	-27	-59	5
CCN1CCN(c2cc(C)c3cc(NC(=S)N4CCCC(C)C4)ccc3n2)CC1 (configuration not stated)	15	83*	-15	86*	13	16
CC(C)NC(=O)c1ccc2c3n(nc2c1)-c1ccccc1CO3	-46	8	-43	58*	-59	-43
O=C(NC(c1ccc(-c2ccccc2)cc1)c1cnccn1)C1CCN(Cc2ccc(Oc3ccccc3)cc2)CC1 (configuration not stated)	56*	16	-11	-10	-21	9
CC(=O)Nc1ccc(/C=C/c2nc3ccccc3o2)cc1	-226	-16	8	17	-217	-22
Nc1ccc2c(c1)C(=O)c1cc(Cl)c(Cl)cc1-2	-35	-17	8	-9	-55	-62
CCCCCc1c2c(cc(O)c1C(=O)O)OC(=O)c1c(cc(OC)cc1C(=O)CCCC)O2	22	62*	-4	14	9	42
CCOC(=O)c1c(NC(=O)CSc2nc3ccc(OC)cc3[nH]2)sc2c1CC(C)(C)NC2(C)C	91*	14	-6	-35	9	7
CC1=CC(=NOS(=O)(=O)c2ccc(C)cc2)CC(C)(C)C1	-16	7	-6	-2	-5	11
NCC1CCN(c2nc3ccccc3c3c2CCCC3)CC1	102*	12	-3	-15	-5	15
COc1ccc(Nc2nc(N)c(C(=O)c3ccc(F)cc3)s2)cc1	-44	-15	-11	17	-109	41
COc1ccc(Nc2nc(N)c(C(=O)c3ccc(OC)cc3)s2)cc1	-5	2	-2	32	-82	53*
COc1cc(/C=N/NC(=O)c2ccc(CN3c4cccc5cccc(c45)S3(=O)=O)cc2)cc(OC)c1O	57*	35	-80*	17	10	69*
COCCCN1C(=O)C(CC(=O)NCCCN(C)C)CC(C(=O)N2CCCCCC2)=C1C (configuration not stated)	.	-15	.	5	12	.
CC(C)(C)OC(=O)N[C@@H](Cc1ccccc1)C(=O)N[C@@H](CO)[C@H](O)[C@@H]1C[C@@H]1C(=O)NC1CC1	-9	5	7	22	9	1
N#C/C(=C/c1cn(-c2ccccc2)nc1-c1cccc(S(=O)(=O)N2CCCC2)c1)C(=O)NCc1ccco1	21	-7	3	-3	20	-19
COc1cccc(/C=C/C(=O)N2CCN(S(=O)(=O)c3ccccc3)CC2)c1OC	7	-18	-3	73*	-19	7
COc1ccc(C(=O)C(=O)N2CCN(c3ccc(C)cc3)CC2)cc1OC	.	.	.	.	6	.
CN(Cc1ccc(Cl)c(Cl)c1)C(=O)c1ccccc1SCC(=O)N1CCCC1	18	2	-12	7	14	28
COc1ccc(/C=C2\SC(=S)N(CCC(=O)NCCc3ccc(O)cc3)C2=O)cc1	102*	-21	3	2	58*	7
Cc1cc(C(=O)NC2CCCc3c2cnn3-c2ccc(C(C)(C)C)cc2)nn1C (configuration not stated)	-6	39	9	61*	2	-9
CCc1cc2c(=O)oc(-c3ccc(F)cc3)nc2s1	-36	9	20	54*	-60	-19
O=c1c2ccccc2sn1-c1ccccc1F	-3	-47	3	-6	-9	34
COC(=O)c1cccc(NC(=O)CCN2C(=O)NC(C)(C)C2=O)c1	1	2	2	-4	8	10
CCOc1ccc(/C=N/NC(=O)c2[nH]c3ccc(C)cc3c2C)cc1	1	13	-8	14	-12	5
O=C(CN1CCCC1c1cccs1)N1CCN(S(=O)(=O)c2ccccc2)CC1 (configuration not stated)	-10	2	-8	10	2	16
O=C(Nc1ccccn1)c1csc2c1CCCC2	-242	-52	0	-22	-143	-14
O=C(COC(=O)c1cccnc1Cl)NCC1CCCO1 (configuration not stated)	1	-1	16	-8	10	2
COc1cc(/C=C2\SC(=O)N(CC(=O)Nc3ccccc3F)C2=O)cc(Cl)c1O	21	54*	2	18	18	0

Screening results: PubChem, Sanford-Burnham Center for Chemical Genomics
